# Experimental data taken from PubChem BioAssay (Tox21).
# Where “and” joins values, the source holds several entries; their conditions need not be identical. Equal entries are not always repeated. Inconclusive results are not listed. Where a call stands in place of a potency, no number is given. Calls of active or inactive are those of the source. Unless noted, calls follow the shape of the dose curve; as a rule, active = well fitted curve in the direction sought with a large enough effect in the repeat runs; inconclusive = weak or mixed curves; inactive = no such curve, though single readings can be large; an effect the other way counts as inactive or inconclusive.
# Key:
# [1] = qHTS assay to identify small molecule antagonists of the vitamin D receptor (VDR) signaling pathway - cell viability counter screen (AID 743225); also: nearly all actives have a fitted effect of over 50% in size; also: potency is read from the fitted curve at half-maximal effect
# How it was run: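 Parallel cytotoxicity test: VDR-UAS-bla HEK 293T, 3 nM (final) 1-alpha,25-dihydroxyvitamin D3 with test compound, 16 h, 37C. Endpoint is CellTiter-Glo luminescence in the same wells.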
# [2] = qHTS assay to identify small molecule agonists of the endoplasmic reticulum stress response signaling pathway (AID 1159516; active = well fitted activation curve with a large enough effect in the signal ratio in the repeat runs, not every such curve was filed as active; the % refers to the signal ratio)
# How it was run: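 Using a HeLa line with an ESRE-driven beta-lactamase gene, agonist activity was measured by FRET substrate fluorescence (460 and 530 nm emission) after cells were treated with compounds for 5 hr at 37 C and 5% CO2.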
# [3] = qHTS assay to identify small molecule agonists of the endoplasmic reticulum stress response signaling pathway - cell viability counter screen (AID 1159517; calls by dose curve;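 also: HeLa cells carrying an ER stress response element beta-lactamase reporter; series mostly up to about 61 µM; nearly all actives have a fitted effect of over 50% in size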)
# How it was run: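 In parallel with the ESRE reporter read, cytotoxicity was scored by CellTiter-Glo luminescence (30 min, room temperature) on HeLa ESRE-bla cells dosed for 5 hr.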
# [4] = qHTS assay to identify small molecule antagonists of the retinoid-related orphan receptor gamma (ROR-gamma) signaling pathway - cell viability counter screen (AID 1159520); also: nearly all actives have a fitted effect of over 50% in size; also: potency is read from the fitted curve at half-maximal effect
# How it was run: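 Tet-on ROR gamma CHO cells were given compounds for 2 hr, then doxycycline hyclate at 1 uM final, and incubated 16 hr at 37 C. Viability was measured as ATP content by CellTiter-Glo luminescence.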
# [5] = qHTS assay to identify small molecule agonists of the AP-1 signaling pathway - cell viability counter screen (AID 1159525; calls by dose curve; also: nearly all actives have a fitted effect of over 55% in size; also: potency is read from the fitted curve at half-maximal effect)
# How it was run: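 Same-well cytotoxicity counter screen of the Tox21 10K library in ME-180 cells. The readout is ATP-dependent luminescence after 5 h compound treatment. Data are normalised to DMSO and tetra n-octyl ammonium bromide controls.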
# [6] = qHTS assay to identify small molecule agonists of the AP-1 signaling pathway (AID 1159526; calls by dose curve)
# [7] = target: Retinoic acid receptor RXR-alpha (Homo sapiens) (UniProt P19793); experiment: qHTS assay to identify small molecule agonists of the RXR signaling pathway (AID 1159527; calls by dose curve; also: nearly all actives have a fitted effect of over 35% in size)
# Retinoic acid receptor RXR-alpha (Homo sapiens), sequence (P19793 whole entry, looked up): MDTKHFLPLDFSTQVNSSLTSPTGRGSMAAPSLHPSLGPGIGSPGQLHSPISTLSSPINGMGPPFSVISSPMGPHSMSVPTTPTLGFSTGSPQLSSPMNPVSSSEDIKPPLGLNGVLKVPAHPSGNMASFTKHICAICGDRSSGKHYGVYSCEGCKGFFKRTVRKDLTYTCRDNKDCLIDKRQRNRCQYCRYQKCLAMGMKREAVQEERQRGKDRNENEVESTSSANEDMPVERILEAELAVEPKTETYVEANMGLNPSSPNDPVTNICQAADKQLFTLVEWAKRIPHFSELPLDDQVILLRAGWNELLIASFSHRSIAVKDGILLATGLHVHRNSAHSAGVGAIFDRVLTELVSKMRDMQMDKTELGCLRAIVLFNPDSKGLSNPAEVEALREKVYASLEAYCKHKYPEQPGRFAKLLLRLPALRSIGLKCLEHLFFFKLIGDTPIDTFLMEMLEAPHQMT
# How it was run: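 16 hr incubation of compound-treated RXR-alpha-UAS-bla HEK 293T cells (2% charcoal-stripped FBS, 37 C) preceded a 2 hr room-temperature LiveBLAzer FRET substrate step and blue/green fluorescence measurement.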
# [8] = qHTS assay to identify small molecule agonists of the RXR signaling pathway - cell viability counter screen (AID 1159529); also: nearly all actives have a fitted effect of over 50% in size; also: potency is read from the fitted curve at half-maximal effect
# How it was run: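 In this parallel viability measure, GeneBLAzer RXR-alpha HEK 293T cells (2% charcoal-stripped FBS) were given a 5 hr preincubation, treated with compounds 16 hr at 37 C, and read by CellTiter-Glo luminescence.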
# [9] = target: Nuclear receptor ROR-gamma (Homo sapiens) (UniProt P51449); experiment: qHTS assay to identify small molecule antagonists of the retinoid-related orphan receptor gamma (ROR-gamma) signaling pathway (AID 1159521; also: nearly all actives have a fitted effect of over 50% in size; also: potency is read from the fitted curve at half-maximal effect)
# How it was run: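 Decreased RORE-driven luciferase luminescence indicates antagonism. Tet-on RORγ CHO cells received compound, then 1 uM final doxycycline 2 h later; signal read after 16 h incubation.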
# [10] = qHTS assay to identify small molecule agonists of the NFkB signaling pathway - cell viability counter screen (AID 1159515; calls by dose curve; also: nearly all actives have a fitted effect of over 55% in size; also: potency is read from the fitted curve at half-maximal effect)
# How it was run: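 Parallel cytotoxicity counter screen in ME-180 cells carrying an NFkB-response-element beta-lactamase reporter, 2,000 cells/well. Compound exposure lasted 5 hr at 37 C, 5% CO2. Cell viability was quantified by CellTiter-Glo luminescence.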
SMILES,Potency [1],Potency [2],Potency [3],Potency [4],Potency [5],Potency [6],outcome [7],Potency [8],Potency [9],Potency [10]
CC(C)OS(C)(=O)=O,inactive,inactive,inactive,inactive,inactive,inactive,inactive,inactive,,
S=C(SSC(=S)N1CCCCC1)N1CCCCC1,,inactive,inactive,0.188 µM (active),,,,0.12 µM (active),0.15 µM (active),
CCCCCCCCCBr,inactive,inactive,inactive,inactive,inactive,inactive,,inactive,inactive,
CCCCCCCCCCCCBr,,inactive,inactive,inactive,inactive,inactive,,,inactive,
O=C(O)c1cc[c]([Hg][Cl])cc1,21.9 µM (active),inactive,inactive,24.3 µM (active),,,,43.6 µM (active),4.86 µM (active),
c1ccc2c(c1)OCC(C1=NCCN1)O2 (stereo unspecified),inactive,inactive,inactive,inactive,inactive,inactive,,,23.7 µM (active),
CN(C)C(=S)[S-].CN(C)C(=S)[S-].[Cu+2],4.74 µM (active),,,,6.7 µM (active),,,0.844 µM (active),,4.74 µM (active)
CCN,inactive,inactive,inactive,inactive,inactive,inactive,inactive,inactive,inactive,
CN(C)CCc1c[nH]c2cccc(O)c12,inactive,inactive,inactive,inactive,inactive,,,,inactive,
O=C(O)C1C2CCC(O2)C1C(=O)O (stereo unspecified),inactive,inactive,inactive,44.5 µM (active),inactive,inactive,inactive,inactive,13.9 µM (active) and 12.5 µM (active),
Oc1cc(Cl)c(Cl)c(Cl)c1,41.4 µM (active),,,,,,,,29.1 µM (active),inactive
BrC(Br)Br,inactive,inactive,inactive,inactive,inactive,inactive,,inactive,inactive,
ClCc1ccc(Cl)cc1Cl,inactive,,,,inactive,inactive,inactive,inactive,,inactive
CC(C)N1C(=O)N(c2ccccc2)CSC1=NC(C)(C)C,,inactive,inactive,,,,,,43.3 µM (active),
COc1cccc(C(=O)CCN[C@@H](C)[C@H](O)c2ccccc2)c1,inactive,inactive,,inactive,inactive,,,,,
O=C(CCl)C(Cl)Cl,,,inactive,27.6 µM (active),,,,,6.17 µM (active),
C[C@]12Cc3nonc3C[C@@H]1CC[C@@H]1[C@@H]2CC[C@@]2(C)[C@H]1CC[C@]2(C)O,inactive,inactive,,,,,,21.3 µM (active),7.5 µM (active),
CC(Cc1ccc(C(C)(C)C)cc1)CN1C[C@@H](C)O[C@@H](C)C1 (stereo partly specified),inactive,,inactive,inactive,inactive,inactive,inactive,inactive,inactive,
CC(C)CC(C)N (stereo unspecified),inactive,inactive,,inactive,inactive,inactive,inactive,inactive,inactive,
O=c1[nH]c2ccccc2n1CCCN1CCC(n2c(=O)[nH]c3cc(Cl)ccc32)CC1,inactive,inactive,inactive,inactive,inactive,,,16.9 µM (active),,
